Results: PubChem BioAssay
Activity calls are given as the source filed them. Unless noted, the rule behind the calls is not given here.

What was measured:
[1] = A549 cell viability effects, profiling panel, calcein-AM fluorescence, 48 h, basal (AID 1162); conditions: higher = more signal; note: test concentration not given here
[2] = adipocyte viability effects, profiling panel, cell-based, 3T3-L1 adipocytes, calcein-AM fluorescence, 48 h, basal (AID 1163); conditions: 3T3-L1 adipocytes viability, higher = more signal; note: test concentration not given here
[3] = HepG2 cell viability effects, profiling panel, calcein-AM fluorescence, 48 h, basal (AID 1164); conditions: higher = more signal; note: test concentration not given here
[4] = MM1S cell viability effects, profiling panel, calcein-AM fluorescence, 48 h, basal (AID 1165); conditions: higher = more signal;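 note: viability of MM1S multiple myeloma cells under basal unstimulated conditions; test concentration not given here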
[5] = basal RPMI8226 viability, no added stimulus, profiling panel, cell-based, calcein-AM fluorescence, 48 h, PK04 Diversity Set (AID 1166); conditions: RPMI8226 myeloma viability, higher = more signal;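 note: cells grown under basal conditions without added stimulus; test concentration not given here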
[6] = basal HepG2 mitochondrial membrane potential changes, profiling panel, cell-based, JC-1 fluorescence, 24 h, 100 nL compound (AID 1167); conditions: higher = more signal; note: test concentration not given here
[7] = basal 3T3-L1 adipocyte mitochondrial potential changes, profiling panel, cell-based, JC-1 fluorescence, 3T3-L1 adipocytes, 24 h, 100 nL compound (AID 1168); conditions: JC-1 mitochondrial fluorescence, higher = more signal, called active from +8 up or from −8 down; note: test concentration not given here
[8] = basal RPMI8226 mitochondrial membrane potential changes, profiling panel, cell-based, JC-1 fluorescence, 24 h, 100 nL compound (AID 1169); conditions: RPMI8226 myeloma, JC-1 mitochondrial potential fluorescence, higher = more signal; note: test concentration not given here
[9] = basal MM1S mitochondrial membrane potential changes, profiling panel, cell-based, JC-1 fluorescence, 24 h, 100 nL compound (AID 1170); conditions: higher = more signal; note: test concentration not given here
[10] = A549 lung cancer cell viability effects, profiling panel, resazurin fluorescence, 24 h, PK04 Diversity Set (AID 1171); conditions: higher = more signal, called active from +8 up or from −8 down; note: test concentration not given here
[11] = HepG2 liver cancer cell viability effects, profiling panel, resazurin fluorescence, 24 h, PK04 Diversity Set (AID 1172); conditions: higher = more signal; note: test concentration not given here
[12] = basal S. cerevisiae growth modulation, no modifier, primary screen, OD600, strain BY4716, 24 h, basal condition (AID 1173); conditions: OD600, 24 h, higher = more signal, called active from +8 up or from −8 down
[13] = MM1S myeloma cell viability, profiling panel, resazurin fluorescence, basal, 24 h, PK04 Diversity Set (AID 1174); conditions: higher = more signal, called active from +8 up or from −8 down;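 note: MM1S multiple myeloma cell line; test concentration not given here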
[14] = target: Dihydroorotate dehydrogenase (quinone), mitochondrial (Plasmodium falciparum (isolate 3D7)) (UniProt Q08210); test: PfDHODH enzyme inhibitors, primary screen, biochemical, C-terminal His tag, absorbance 600 nm (AID 1175); conditions: DCIP absorbance 600 nm, higher = more signal, called active from +8 up or from −8 down;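 note: recombinant parasite enzyme with a five histidine tag at its C terminus; test concentration not given here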
[15] = P. aeruginosa biofilm formation inhibitors, primary screen, strain PAO1, LB-PBS medium, absorbance 600 nm (AID 1176); note: test concentration not given here; conditions: P. aeruginosa PAO1 growth/biofilm, A600, 12 h; higher = more signal
[16] = S. cerevisiae RM11-1a growth modifiers, primary screen, strain RM11-1a, OD600, basal, 24 h (AID 1177); conditions: OD600, 24 h, higher = more signal, called active from +8 up or from −8 down;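 note: cultures grown under basal conditions with no added stressor; test concentration not given here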
[17] = E. coli acrAB mutant growth effects, primary screen, E. coli filamentation inducers, strain DRC39, OD650, 24 h (AID 1178); conditions: higher = more signal, called active from +8 up or from −8 down;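 note: growth measured as culture turbidity by optical density at 650 nm; test concentration not given here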
[18] = E. coli acrAB mutant growth effects, primary screen, E. coli filamentation inducers, strain DRC39, OD650, 48 h (AID 1179);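 note: screen aims at cell division blockers that make cells filament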; conditions: E. coli DRC39 delta-acrAB growth, higher = more signal, called active from +8 up or from −8 down
[19] = RPMI8226 myeloma cell viability, profiling panel, resazurin fluorescence, basal, 24 h, PK04 Diversity Set (AID 1180); conditions: higher = more signal;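 note: RPMI8826 multiple myeloma cell line at 5000 cells per well; test concentration not given here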
[20] = target: E3 ubiquitin-protein ligase XIAP (Homo sapiens) (UniProt P98170); test: XIAP binders, primary screen, biophysical, small-molecule microarray, fluorescence 635 nm (AID 1181); conditions: small-molecule microarray binding, higher = more signal;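 note: score merges 667 nm emission and signal to noise over triplicate slides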
E3 ubiquitin-protein ligase XIAP (Homo sapiens), sequence (P98170 whole entry, looked up): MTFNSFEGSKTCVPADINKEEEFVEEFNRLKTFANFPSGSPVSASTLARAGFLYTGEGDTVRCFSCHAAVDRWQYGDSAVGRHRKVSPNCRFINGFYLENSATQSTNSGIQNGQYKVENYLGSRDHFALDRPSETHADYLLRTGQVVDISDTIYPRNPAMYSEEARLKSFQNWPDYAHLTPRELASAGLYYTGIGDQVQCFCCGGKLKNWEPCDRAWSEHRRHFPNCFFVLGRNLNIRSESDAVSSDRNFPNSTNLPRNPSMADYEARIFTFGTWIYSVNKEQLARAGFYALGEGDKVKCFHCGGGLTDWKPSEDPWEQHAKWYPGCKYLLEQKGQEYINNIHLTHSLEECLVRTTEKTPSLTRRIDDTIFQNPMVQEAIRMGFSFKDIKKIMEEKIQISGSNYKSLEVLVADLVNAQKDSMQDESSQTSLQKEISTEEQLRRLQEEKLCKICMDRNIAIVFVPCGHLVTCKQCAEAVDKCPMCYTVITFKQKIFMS

Dihydroorotate dehydrogenase (quinone), mitochondrial (Plasmodium falciparum (isolate 3D7)), sequence (Q08210 whole entry, looked up): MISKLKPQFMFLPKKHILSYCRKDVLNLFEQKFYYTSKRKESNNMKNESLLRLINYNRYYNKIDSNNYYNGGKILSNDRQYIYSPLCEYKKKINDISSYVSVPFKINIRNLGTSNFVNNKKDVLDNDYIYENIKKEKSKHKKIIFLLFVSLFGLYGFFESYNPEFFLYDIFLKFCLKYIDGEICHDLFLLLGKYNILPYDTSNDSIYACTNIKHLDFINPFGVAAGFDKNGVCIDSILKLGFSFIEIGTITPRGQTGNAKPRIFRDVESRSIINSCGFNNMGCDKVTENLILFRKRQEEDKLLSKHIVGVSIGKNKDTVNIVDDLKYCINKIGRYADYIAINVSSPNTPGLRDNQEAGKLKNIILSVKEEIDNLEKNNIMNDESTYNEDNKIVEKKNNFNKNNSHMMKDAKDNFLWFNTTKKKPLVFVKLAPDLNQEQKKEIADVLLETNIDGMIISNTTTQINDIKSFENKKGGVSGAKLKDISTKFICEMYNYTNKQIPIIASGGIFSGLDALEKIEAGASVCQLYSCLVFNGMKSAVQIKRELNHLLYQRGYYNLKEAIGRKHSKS

Row | SMILES | z-score [1] | z-score [2] | z-score [3] | z-score [4] | z-score [5] | z-score [6] | z-score [7] | z-score [8] | z-score [9] | z-score [10] | z-score [11] | z-score [12] | z-score [13] | composite z-score [14] | z-score [15] | z-score [16] | z-score [17] | z-score [18] | z-score [19] | composite z-score [20]
1 | Cc1ccc(S[C@]2(C(=O)NCC(F)(F)F)CC(=O)N(Cc3ccccc3C(F)(F)F)[C@@H]2c2ccc(CO)cc2)cc1 | -0.859 | 0.0909 | -0.768 | -1.04 | 0.0646 | -0.523 | 0.0107 (inactive) | 0.0145 | -0.594 | 0.413 (inactive) | -0.12 | 0.0386 (inactive) | -0.383 (inactive) | -0.631 (inactive) | 0.568 (inactive) | -0.404 (inactive) | 0.334 (inactive) | 0.2 (inactive) | -0.754 | 0.0256
2 | O=C1[C@H]2C=C(I)[C@H](C[C@@H]2OCCCCCCO)[C@@]12CO2 | 0.249 | -0.0741 | -0.394 | -1.22 | -0.273 | -1.58 | 0.0285 (inactive) | -0.264 | -0.571 | 0.339 (inactive) | 0.21 | -1.77 (inactive) | -0.394 (inactive) | 0.742 (inactive) | 1.13 (inactive) | -0.473 (inactive) | -0.875 (inactive) | -0.482 (inactive) | -0.658 | -0.109
3 | COC(=O)[C@]1(CCC(=O)OC(C)(C)C)N=C(c2ccc(OCCCO)cc2)O[C@@H]1c1ccccc1N=[N+]=[N-] | -1.31 | 1.25 | -0.527 | -2.84 | -3.53 | 0.874 | 1.78 (inactive) | -1.02 | -1.57 | -1.46 (inactive) | -0.223 | 0.887 (inactive) | -2.56 (inactive) | 0.878 (inactive) | 1.31 (inactive) | 2.29 (inactive) | 0.844 (inactive) | 0.182 (inactive) | -2.15 | 0.0037
4 | N#Cc1ccc(-c2cccc(=O)o2)cc1 | -0.719 | -1.13 | 0.37 | -0.0271 | -0.394 | -0.875 | 0.492 (inactive) | 0.0366 | -0.548 | -0.0498 (inactive) | -0.518 | -0.923 (inactive) | 0.141 (inactive) | -0.578 (inactive) | 0.0767 (inactive) | 0.719 (inactive) | -1.1 (inactive) | -0.0301 (inactive) | -0.389 | -0.0085
5 | C=CCC(OC(C)=O)[C@@H]1[C@@H](N(Cc2ccc(-c3cccc(C(F)(F)F)c3)o2)C(=O)Cc2ccc(F)cc2)c2cc(OCCCO)ccc2N1C(=O)Cc1ccc2ccccc2c1 (stereo not given in full) | -0.92 | 1.1 | -0.0416 | -1.7 | -0.261 | 1.8 | 0.978 (inactive) | -0.0117 | 0.0602 | 0.623 (inactive) | 0.533 | 0.658 (inactive) | 0.647 (inactive) | -1.35 (inactive) | 1.13 (inactive) | -0.245 (inactive) | -0.241 (inactive) | -0.088 (inactive) | 0.0748 | -0.132
6 | C=C(COC)C(=O)CC[C@@H](OC(=O)c1ccccc1-c1ccccc1C(=O)O)c1ccc(OCCO)cc1 | -0.25 | 1.27 | -0.354 | -3.06 | -0.414 | -1.05 | -0.144 (inactive) | -0.163 | 0.0435 | -0.205 (inactive) | -0.425 | -0.528 (inactive) | -0.105 (inactive) | -1.09 (inactive) | 0.449 (inactive) | -0.426 (inactive) | -0.699 (inactive) | -0.708 (inactive) | -0.492 | 0.165
7 | COCCCNC(=O)[C@@H]1c2ccccc2C(=O)N(Cc2ccc(OC(F)(F)F)cc2)[C@H]1c1ccc(CO)cc1 | 0.927 | -0.704 | 0.198 | -0.0583 | 0.317 | 1.75 | -0.436 (inactive) | -0.604 | -0.29 | 0.469 (inactive) | 0.201 | 0 (inactive) | -0.148 (inactive) | 0.228 (inactive) | 0.801 (inactive) | -1.06 (inactive) | 0.454 (inactive) | -0.34 (inactive) | 0.116 | -0.219
8 | COC(=O)[C@@]1(Cc2ccccc2)[C@H]2c3cc(C(=O)N(C)C)n(CCO)c3C[C@H]2CN1C(=O)c1ccccc1 | -1.33 | 0.18 | -0.28 | -0.0531 | -1.99 | -0.92 | -2.92 (inactive) | 0.127 | -0.787 | -0.723 (inactive) | -0.546 | 1.24 (inactive) | -1.28 (inactive) | 0.0058 (inactive) | 0.274 (inactive) | 0.329 (inactive) | -0.751 (inactive) | -0.217 (inactive) | -1.11 | -0.0152
9 | [N-]=[N+]=NCc1ccccc1[C@@H]1OC(c2ccc(OCCCO)cc2)=N[C@]1(Cc1ccccc1N=[N+]=[N-])C(=O)O | 0.143 | 1.47 | -0.567 | -1.82 | -3.36 | -1.44 | -1.48 (inactive) | -1.11 | 1.44 | 0.54 (inactive) | 0.495 | -3.6 (inactive) | 0.589 (inactive) | 0.454 (inactive) | 1.42 (inactive) | 0.783 (inactive) | 2.32 (inactive) | 0.499 (inactive) | -0.0845 | 0.104
10 | O=C1OCCC=C[C@H]2OC34C=CCN(c5ccc6ccccc6c5)C(=O)[C@H]3N(CCO)C(=O)[C@@H]4C12 (stereo not given in full) | 0.327 | -0.423 | 0.0955 | 0.508 | 0.037 | -0.409 | -0.502 (inactive) | 0.122 | 0.611 | -0.751 (inactive) | 0.523 | -0.783 (inactive) | -1.23 (inactive) | -3.6 (inactive) | 0.345 (inactive) | 0.0789 (inactive) | -1.26 (inactive) | -1.42 (inactive) | -0.796 | -0.248
